Experimental data taken from PubChem BioAssay (NCATS).
Records with an inconclusive call do not appear. The source made the active and inactive calls. Calls follow the shape of the dose curve; as a rule, active = well fitted curve in the direction sought with a large enough effect; inconclusive = small, poorly fitted or top-dose-only effect, or another doubt; inactive = no such curve, though single readings can be large; an effect the other way counts as inactive or inconclusive.

Experiments:
KB-3-1 = assay: Cytotoxic Profiling of Annotated Libraries Using Quantitative High-Throughput Screening (AID 1296008); conditions: Five cell lines viability, CellTiter-Glo ATP luminescence, 48-72 h; max response: stronger effect = lower value; also: nearly all actives have a fitted effect of over 60% in size; also: potency is read from the fitted curve at half-maximal effect; as to max response: % is scaled to controls: 0 for no effect and ±100 for the full control effect
In short: (§1)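 Compounds were pin-transferred onto cells and incubated 48 or 72 hr at 37 degree Celsius, 95% humidity. CellTiter-Glo was added, plates sat 10 min at room temperature, then ATP-coupled luminescence was imaged as the viability read-out.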

NIH3T3 [1] = assay: as above; conditions: Five cell lines viability, CellTiter-Glo ATP luminescence, 48-72 h; max response: stronger effect = lower value
In short: as §1

C33A = assay: Primary qHTS to identify gynecologic anti-cancer compounds using libraries of approved drugs and bioactive compounds (AID 1345084); conditions: Gynecologic cancer cell panel viability, ATPlite luminescence, 48 h; series mostly up to 57.5 µM; also: nearly all actives have a fitted effect of over 55% in size; also: potency is read from the fitted curve at half-maximal effect
In short: (§2)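 Cells, 1,000 per well, were allowed to settle for 16 h at 37 C before compound addition. Five concentrations were tested for 48 h, and viability was read by ATPlite luminescence after 15 min at room temperature.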

CAOV3 = assay: as above; conditions: Gynecologic cancer cell panel viability, ATPlite luminescence, 48 h; series mostly up to 57.5 µM
In short: as §2

CASKI = assay: as above; conditions: Gynecologic cancer cell panel viability, ATPlite luminescence, 48 h; series mostly up to 57.5 µM
In short: as §2

Es-2 = assay: as above; conditions: Gynecologic cancer cell panel viability, ATPlite luminescence, 48 h; series mostly up to 57.5 µM
In short: as §2

HeLa = assay: as above; conditions: Gynecologic cancer cell panel viability, ATPlite luminescence, 48 h; series mostly up to 57.5 µM
In short: as §2

Hek293T = assay: as above; conditions: Gynecologic cancer cell panel viability, ATPlite luminescence, 48 h, control line for the selectivity index; series mostly up to 57.5 µM
In short: as §2

JEG-3 = assay: as above; conditions: Gynecologic cancer cell panel viability, ATPlite luminescence, 48 h; series mostly up to 57.5 µM
In short: as §2

HaCat [2] = assay: Cytotoxic Profiling of Annotated Libraries Using Quantitative High-Throughput Screening (AID 1296008); conditions: Five cell lines viability, CellTiter-Glo ATP luminescence, 48-72 h; max response: stronger effect = lower value; also: nearly all actives have a fitted effect of over 60% in size; also: potency is read from the fitted curve at half-maximal effect; as to max response: % is scaled to controls: 0 for no effect and ±100 for the full control effect
In short: as §1

HACAT [3] = assay: qHTS assay to identify novel small-molecules to repurpose for Merkel cell carcinoma treatment (AID 1296009); conditions: MCC and control cell lines, CellTiter-Glo viability, 72 h; series mostly up to 44.8 µM; also: nearly all actives have a fitted effect of over 60% in size
In short: (§3)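 Luminescence from CellTiter-Glo, read 10 min after addition at room temperature, reported viability following a 72 hr, 37 degree celsius treatment with NPC or MIPE compounds in titration; values normalized to plate controls.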

NIH3T3 [4] = assay: as above; conditions: MCC and control cell lines, CellTiter-Glo viability, 72 h; at 44.8 µM (top of the series) unless noted
In short: as §3

C[C@@H]1CN(Cc2ccccc2)C[C@H]1c1nc2c(cnn2C2CCOCC2)c(=O)[nH]1
inactive: max response (KB-3-1) 2.05% | max response (NIH3T3 [1]) -13.9% | Potency (C33A) | Potency (CAOV3) | Potency (CASKI) | Potency (Es-2) | Potency (HeLa) | Potency (Hek293T) | Potency (JEG-3)

COC(=O)[C@@H](O)[C@H]1[C@@]2(C)CC3(O)[C@@H](C(=O)[C@H]2O)[C@]24O[C@]25CC(=O)O[C@@H](c2ccoc2)[C@]5(C)CCC4[C@]13C (stereo not given in full)
inactive: max response (HaCat [2]) 4.1% | max response (KB-3-1) 7.49% | max response (NIH3T3 [1]) -5.38% | Potency (C33A) | Potency (CASKI) | Potency (Es-2) | Potency (HeLa) | Potency (Hek293T) | Potency (JEG-3)

CCCC(=O)C1CCN(c2ncnc3c2CN(C(=O)c2ccc(-c4ccccc4)cc2)CC3)CC1
inactive: max response (HaCat [2]) -5.72% | max response (KB-3-1) -16.8% | max response (NIH3T3 [1]) -13.2% | Potency (C33A) | Potency (CAOV3) | Potency (CASKI) | Potency (Es-2) | Potency (HeLa) | Potency (Hek293T) | Potency (JEG-3)

OC[C@H]1O[C@@H](O[C@H]2[C@H](OCc3ccccc3)O[C@H](CO[C@@H]3OC[C@@H](O)[C@H](O)[C@H]3O)[C@@H](O)[C@@H]2O)[C@H](O)[C@@H](O)[C@@H]1O
inactive: max response (HaCat [2]) -3.65% | max response (KB-3-1) 4.93% | max response (NIH3T3 [1]) -3.84% | Potency (C33A) | Potency (CAOV3) | Potency (CASKI) | Potency (Es-2) | Potency (HeLa) | Potency (Hek293T) | Potency (JEG-3)

O=C(COc1cccc2c(=O)[nH]ccc12)c1ccccc1
inactive: max response (HaCat [2]) -15.5% | max response (KB-3-1) 7.28% | max response (NIH3T3 [1]) 1.93% | Potency (C33A) | Potency (CAOV3) | Potency (CASKI) | Potency (Es-2) | Potency (HeLa) | Potency (Hek293T) | Potency (JEG-3)

CS(=O)(=O)NCC1CCC(Nc2nc3c(s2)CCSc2ccccc2-3)CC1 (stereo not given)
inactive: outcome (HaCat [2]) | max response (KB-3-1) -22.2% | Potency (HACAT [3]) | Potency (C33A) | Potency (CAOV3) | Potency (CASKI) | Potency (Es-2) | Potency (HeLa) | Potency (Hek293T) | Potency (JEG-3)

c1cn2cc(-c3ccc4cn[nH]c4c3)nc(Nc3ccc(N4CCOCC4)cc3)c2n1
active: Potency (C33A) 2.24 µM | Potency (CAOV3) 2 µM | Potency (CASKI) 2.82 µM | Potency (Es-2) 2.51 µM | Potency (HeLa) 2.82 µM | Potency (Hek293T) 2.24 µM | Potency (JEG-3) 2.82 µM
inactive: max response (KB-3-1) 3.1% | max response (NIH3T3 [1]) -11.5%

CC(=O)O[C@@H]1CC(C)=C2[C@H]1[C@H](C)CC[C@H]2/C=C(\C)C(=O)O
inactive: max response (HaCat [2]) -15.4% | max response (KB-3-1) 7.61% | max response (NIH3T3 [1]) -9.33% | Potency (C33A) | Potency (CAOV3) | Potency (CASKI) | Potency (Es-2) | Potency (HeLa) | Potency (Hek293T) | Potency (JEG-3)

CON(C)C(=O)[C@H](O)[C@H](Cc1ccccc1)NC(=O)c1cc2cc(Cl)ccc2[nH]1
inactive: max response (HaCat [2]) -24.4% | max response (KB-3-1) 5.78% | max response (NIH3T3 [1]) -9.74% | Potency (C33A) | Potency (CAOV3) | Potency (CASKI) | Potency (Es-2) | Potency (HeLa) | Potency (Hek293T) | Potency (JEG-3)

O=C(/C=C/c1cccc(S(=O)(=O)Nc2ccccc2)c1)NO
active: Potency (HaCat [2]) 5.02 µM | Potency (KB-3-1) 2.82 µM | Potency (NIH3T3 [1]) 7.96 µM | Potency (C33A) 11.2 µM | Potency (CASKI) 8.91 µM | Potency (Es-2) 5.01 µM | Potency (HeLa) 4.47 µM | Potency (JEG-3) 4.47 µM

C[C@@H]1CC[C@]2(C(=O)OC3OC(CO)C(O)C(O)C3O)CC[C@]3(C)C(=CCC4[C@@]5(C)CC[C@H](O)[C@](C)(C(=O)O)C5CC[C@]43C)C2[C@]1(C)O (stereo not given in full)
inactive: max response (HaCat [2]) -8.63% | max response (KB-3-1) 4.37% | max response (NIH3T3 [1]) -0.137% | Potency (C33A) | Potency (CASKI) | Potency (Es-2) | Potency (HeLa) | Potency (Hek293T) | Potency (JEG-3)

COc1c2c(cc3c1-c1c(cc4c(c1OC)OCO4)CC(C)C(C)C3)OCO2 (stereo not given)
inactive: max response (HaCat [2]) -1.94% | max response (KB-3-1) -8.19% | max response (NIH3T3 [1]) -11.8% | Potency (C33A) | Potency (CAOV3) | Potency (CASKI) | Potency (Es-2) | Potency (HeLa) | Potency (Hek293T) | Potency (JEG-3)

Cc1ccc(C)c(OCCn2cc(C(=O)O)c3ccccc32)c1
inactive: outcome (HaCat [2]) | max response (KB-3-1) 3.13% | max response (NIH3T3 [1]) 4.52% | Potency (HACAT [3]) | Potency (C33A) | Potency (CASKI) | Potency (Es-2) | Potency (HeLa) | Potency (Hek293T) | Potency (JEG-3)

CC(=O)OC1C(=O)C2(C)C(O)CC3OCC3(OC(C)=O)C2C(OC(=O)c2ccccc2)C2(O)CC(OC(=O)C(O)C(NC(=O)c3ccccc3)c3ccccc3)C(C)=C1C2(C)C (stereo not given)
inactive: Potency (C33A) | Potency (Hek293T)
active: Potency (KB-3-1) 0.0082 µM | Potency (NIH3T3 [1]) 0.092 µM | Potency (Es-2) 0.316 µM

CC1=CCC2C(C)(C)CCC[C@]2(C)[C@@]12CC[C@](C)(CC(=O)O)O2 (stereo not given in full)
inactive: max response (HaCat [2]) -3.64% | max response (KB-3-1) -6.84% | max response (NIH3T3 [1]) -1.28% | Potency (C33A) | Potency (CASKI) | Potency (Es-2) | Potency (HeLa) | Potency (Hek293T) | Potency (JEG-3)

CO[C@H]1C[C@@H]2CC[C@@H](C)[C@@](O)(O2)C(=O)C(=O)N2CCCC[C@H]2C(=O)O[C@H]([C@H](C)C[C@H]2CC[C@@H](OP(C)(C)=O)[C@H](OC)C2)CC(=O)[C@H](C)/C=C(\C)[C@@H](O)[C@@H](OC)C(=O)[C@H](C)C[C@H](C)/C=C/C=C/C=C/1C
inactive: max response (HaCat [2]) -3.04% | max response (KB-3-1) 4.5% | max response (NIH3T3 [1]) -2.54% | Potency (C33A) | Potency (CASKI) | Potency (Es-2) | Potency (HeLa) | Potency (Hek293T) | Potency (JEG-3)

O=C1CCC(c2ccccc2)(C2CCN(Cc3ccc(I)cc3)CC2)C(=O)N1 (stereo not given)
inactive: max response (HaCat [2]) -3.49% | max response (KB-3-1) -7.17%

COC(=O)N(C)c1c(N)nc(-c2nn(Cc3ccccc3F)c3ncccc23)nc1N
inactive: max response (KB-3-1) 0.515% | max response (NIH3T3 [1]) 0.88% | Potency (C33A) | Potency (CAOV3) | Potency (CASKI) | Potency (Es-2) | Potency (HeLa) | Potency (Hek293T) | Potency (JEG-3)

C/C1=C\C[C@]2(C)C(=O)C(O)=C([C@H](C)CO)[C@H]2C/C=C(\C)[C@@H](O)CC/C(C)=C/CC1
inactive: max response (HaCat [2]) 0.087% | max response (KB-3-1) 0.384% | max response (NIH3T3 [1]) -2.65% | Potency (C33A) | Potency (CAOV3) | Potency (CASKI) | Potency (Es-2) | Potency (HeLa) | Potency (Hek293T) | Potency (JEG-3)

CCC(C)/C=C(C)/C=C/c1cc2c(cn1)C(=O)C(C)(OC(C)=O)C(O)=C2Cl (stereo not given)
inactive: outcome (HaCat [2]) | outcome (KB-3-1) | outcome (NIH3T3 [1]) | Potency (HACAT [3]) | outcome (NIH3T3 [4]) | Potency (C33A) | Potency (CAOV3) | Potency (CASKI) | Potency (Es-2) | Potency (HeLa) | Potency (Hek293T) | Potency (JEG-3)
